From PubChem BioAssay AID588719 (Southern Research Specialized Biocontainment Screening …, 2011)
About 920 (61%) of roughly 1,500 compounds were called active. How the calls were made is not given here. So high a share suggests a set chosen from earlier hits. The list shows a part of the results. Measured potencies and affinities stand elsewhere.

assay: Vero 76 cell cytotoxicity, dose response, cytotoxicity control for VEEV inhibitor project (AID 588719); settings: Vero 76 cells viability, cytotoxicity counter-screen; series mostly up to 25 µM; viability: at the top concentration

Structure (SMILES) | viability
O=C(NCc1ccccc1)C(=O)Nc1nc(-c2ccccc2)cs1 | 80.5% (inactive)
Cc1cccc(-n2c(O)c(C=Nc3ccccc3-c3n[nH]c(=S)[nH]c3=O)c3ccccc3c2=O)n1 | 102% (inactive)
O=C(CNC(=O)C1COc2ccccc2O1)N/N=C\c1ccc(Cl)cc1 (stereo not given) | 89.8% (inactive)
Nc1ccc(C(=O)OCCCc2nc3cc4ccccc4cc3[nH]2)cc1 | 96.1% (inactive)
CN(C)CCNc1nc2sc3c(c2c(=O)n1-c1ccccc1)CCCCC3 | 72.7% (inactive)
Cc1ccc(-c2cc(-c3ccco3)c3c(N)c(C(=O)NN)oc3n2)cc1 | 80.4% (inactive)
Cc1cccc(-c2ccc(NC(=O)C3CCN(CC4CC4)CC3)cc2)c1 | 89.7% (inactive)
CCn1ncc(CN2CCC(C(=O)Nc3cccc(-c4cccc(F)c4)c3)CC2)c1C | 80.2% (inactive)
Cc1cccn2c(=O)c3cc(C#N)c(=NC(=O)c4cccs4)n(CC(C)C)c3nc12 | 85.9% (inactive)
COCCNC(=S)NCc1ccc2[nH]c3c(c2c1)CCCC3 | 89.9% (inactive)
Cc1cc2nc3c(=O)[nH]c(=S)[nH]c3nc2cc1NC(=O)C(F)(F)F | 83% (inactive)
Cc1cccnc1CN1CCN(Cc2nc(C(c3ccccc3)c3ccccc3)no2)CC1 | 91.9% (inactive)
CN1CCc2nc(SCc3cccc(Br)c3)c(C#N)cc2C1 | 87.3% (inactive)
COc1ccc2sc(N(CCCN(C)C)C(=O)c3ccc(S(=O)(=O)N(C)C4CCCCC4)cc3)nc2c1 | 79.1% (inactive)
COc1ccc2sc(N(CCCN(C)C)C(=O)c3ccc(S(=O)(=O)N(C)Cc4ccccc4)cc3)nc2c1 | 87.9% (inactive)
O=C(NNC(=O)c1cc2cc(OC(F)(F)F)ccc2[nH]1)c1ccc(Cl)cc1 | 87.9% (inactive)
NNC(=O)c1n[nH]c(=O)c2ccccc12 | 94.6% (inactive)
Cc1cccc(CS(=O)(=O)c2ncc(Cl)c(C(=O)NCc3ccccc3)n2)c1 | 90.3% (inactive)
CCOc1ccc(Cn2c(=O)sc3ccccc32)cc1 | 83.2% (inactive)
Cc1nc(-c2ccccn2)sc1C(=O)Nc1ccc(Cl)c(Cl)c1 | 75.4% (inactive)
Cc1ccc2nc(-c3ccc(NC(=S)NCC(C)(C)CN(C)C)cc3)sc2c1 | 89.8% (inactive)
CCOc1ccc(N2C(=O)CC(Sc3nc4ccc(OCC)cc4s3)C2=O)cc1 (stereo not given) | 100% (inactive)
CC12CCC(C(=NO)C1=O)C2(C)C (stereo not given) | 109% (inactive)
O=[N+]([O-])c1ccc(CNC2CCCc3ccccc32)cc1 (stereo not given) | 88% (inactive)
COCCCNCCCCOc1ccc(OCc2ccccc2)cc1 | 75.8% (inactive)

Structure (SMILES) | viability
CN(C)c1ccc(P(=O)(OCc2ccccc2)C(O)c2ccccc2)cc1 (stereo not given) | 83% (inactive)
CC(Oc1ccc(F)cc1)C(=O)Nc1ccc2ccccc2c1 (stereo not given) | 93.3% (inactive)
Cc1cc(C(=O)OC(C)C(=O)Nc2nc(-c3ccccc3)cs2)c(C)o1 (stereo not given) | 88.3% (inactive)
CCOc1ccccc1Nc1nnc(SC(C)C(=O)Nc2nc(-c3ccccc3)cs2)s1 (stereo not given) | 79.9% (inactive)
CC(Oc1ccccc1F)C(=O)Nc1ccc2ccccc2c1 (stereo not given) | 87.3% (inactive)
Cc1cccc(-n2nc([N+](=O)[O-])c(=NC3CCN(Cc4ccccc4)CC3)n2O)c1 | 85.3% (inactive)
Cc1ccc(C)c(NC(=S)NCCN(C2CCCCC2)C2CCCC2)c1 | 87.6% (inactive)
CCOc1ccc(-n2c(=O)c3sccc3n(Cc3cccc([N+](=O)[O-])c3)c2=O)cc1 | 87.9% (inactive)
Cc1ccc(C(=O)C[n+]2ccccc2C)cc1[N+](=O)[O-] | 80.7% (inactive)
COC(=O)Cn1c(=O)c(C(=O)CCl)c(N)n(Cc2ccccc2)c1=O | 82.1% (inactive)
Cc1nn(C(C)C(=O)Nc2ccccc2Cl)c(=O)c2nn(-c3ccccc3)c(C)c12 (stereo not given) | 83.4% (inactive)
Cc1ccc(S(=O)(=O)N2C[C@@H](C)[C@]3(C2)[C@H](O)[C@H](OC(=O)Nc2cccs2)C[C@H]2C(=O)N(c4ccccc4)C(=O)[C@H]23)cc1 | 71.4% (inactive)
COc1ccc(/C=C2\CCCC3C2=NN(C(=O)CSc2n[nH]c(N)n2)C3c2ccc(OC)cc2)cc1 (stereo not given) | 84.7% (inactive)
Cc1ccc2[nH]c(CN3CCC(CO)(CC4CCCCO4)CC3)c(C)c2c1 (stereo not given) | 72.8% (inactive)
COc1cc(C(=O)O/N=C2/C=CC(=O)C(C)=C2C)cc(OC)c1OC | 87.6% (inactive)
CC[C@@H](O)C[C@H]1CCC[C@@]2(C[C@@H]3OC(=O)/C=C/[C@@](C)(O)[C@@H](O)[C@H](C)[C@@H](O)[C@H](OC4CCC(N(C)C)C(C)O4)[C@@H](O)[C@](C)(O)CCCCC/C=C/[C@@H]4CC(C)(C)O[C@@]4(O)C[C@H](O2)[C@H]3C)O1 (stereo not given in full) | 6.04% (inactive)
O=C(Cc1cccc2ccccc12)Nc1ccc(Br)cc1C(=O)O | 82.4% (inactive)
COc1ccccc1NC(=O)c1cc2ccccc2o/c1=N\O | 77.5% (inactive)
COc1ccc(/C=C/C(=O)NC(=S)N2CCN(c3ccccc3OC)CC2)cc1 | 93.5% (inactive)
CCOC(=O)N1CCN(C(=O)CNC2CCCCCCC2)CC1 | 93.7% (inactive)
C=CCN=c1scc(-c2ccccc2)n1/N=C/c1ccccn1 | 62.1% (inactive)
N#C/C(=C/c1ccc(-c2ccc([N+](=O)[O-])cc2)o1)c1nnc(N2CCOCC2)n1-c1ccccc1 | 92% (inactive)
O=C(O)c1ccccc1NC(=O)c1ccccc1Nc1ccccc1 | 84.6% (inactive)
Cc1cccc2c(=O)n(C(=O)c3ccccc3)c(N)nc12 | 75% (inactive)
Cc1ccc2c(c1)c1c3n2CCN(CC(O)CNC(C)C)C3CCC1 (stereo not given) | 81.5% (inactive)
